Bioassay records: PubChem BioAssay, National Center for Advancing Translational Sciences (NCATS)
ELG1 genotoxic: induces genotoxicity in HEK293T cells with luciferase-tagged ELG1; HEK293T ELG1-luciferase reporter, luminescence, 16 h; Potency, µM (titrated, usually from 46 µM), inactives show at the top dose activity change, positive = activation, actives largely listed as activators; 330,000 compounds, 1.3% hits; further: % of control where 0% means no effect; nearly all actives have a fitted effect of over 60% in size
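Cells (2,000/well) expressing the ELG1-luciferase fusion are dosed by pin tool and kept 16 hr at 37 °C, 5% CO2. Signal comes from ONE-Glo luciferase reagent after 30 min at room temperature.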
FLuc counter: counter-screen for miR-21 project: firefly luciferase inhibitors or activators | P08659 | purified FLuc, Km substrates, luminescence inhibition | 360,000 compounds, 6.9% hits | Potency, µM (titrated, usually from 57.5 µM), for inactives: at the top dose activity change, negative = inhibition, usual class: inhibitors;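 further: plate controls were vehicle for no effect and reference inhibitor for full effect; nearly all actives have a fitted effect of over 55% in size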
Target sequence (P08659 whole entry, looked up): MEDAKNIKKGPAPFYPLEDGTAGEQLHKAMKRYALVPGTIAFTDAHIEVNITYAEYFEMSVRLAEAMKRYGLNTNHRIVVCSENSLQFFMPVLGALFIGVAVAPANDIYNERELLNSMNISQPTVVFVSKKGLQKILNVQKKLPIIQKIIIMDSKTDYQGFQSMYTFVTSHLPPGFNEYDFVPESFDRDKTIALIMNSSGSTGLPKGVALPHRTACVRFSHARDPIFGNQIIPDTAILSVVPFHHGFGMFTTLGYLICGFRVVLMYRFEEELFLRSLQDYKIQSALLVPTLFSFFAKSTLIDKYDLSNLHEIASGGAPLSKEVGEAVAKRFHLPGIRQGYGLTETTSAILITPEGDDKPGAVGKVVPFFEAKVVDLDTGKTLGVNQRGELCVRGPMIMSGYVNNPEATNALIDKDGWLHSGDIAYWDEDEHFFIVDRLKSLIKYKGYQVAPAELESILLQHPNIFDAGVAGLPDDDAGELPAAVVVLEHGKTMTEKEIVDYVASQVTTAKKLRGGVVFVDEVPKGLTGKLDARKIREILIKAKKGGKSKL
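Purified P. pyralis luciferase, 10 nM final, with Km-level 10 uM D-luciferin and 10 uM ATP in 50 mM Tris acetate pH 7.5, 10 mM Mg acetate, 0.01% Tween-20, 0.05% BSA; 6-point qHTS titration about 60 µM downward; luminescence read.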
SMN2 splice enh: increases expression of the SMN2 splice variant; HEK293 SMN2-luciferase splicing reporter, luminescence, 30-36 h; Potency, µM (series often up to 46.1 µM), inactives show at the top dose activity change, positive = activation, actives largely listed as activators; 210,000 compounds, 2.8% hits; AID 1458; further: % of control where 0% means no effect; nearly all actives have a fitted effect of over 55% in size
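HEK293 cells carry an SMN2 […]–luciferase reporter in which exon 7 inclusion puts luciferase in frame. Cells were plated 10-12 h before compound addition, then incubated 30-36 h at 37C. ONE-Glo luminescence was read; sodium butyrate at 4.5 mM final served as control.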
NPC1 promoter act: NPC1 promoter activation; Huh7 NPC1 promoter luciferase reporter, 24 h; Potency, µM (top dose mostly 9.22 µM), for inactives: at the top dose activation, hits mostly activators; 320,000 compounds, 2.4% hits; AID 485313; further: % of control where 0% means no effect; nearly all actives have a fitted effect of over 60% in size
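Quantitative HTS used a cell-based reporter: Huh7 cells stably bearing the NPC1 promoter upstream of luciferase were treated with compounds for 24 h, and promoter activation was read as luminescence.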
ELG1 DNA repair: ELG1-dependent DNA repair inhibition. HEK293T ELG1-luciferase reporter, luminescence, 16 h; DNA damage induced by 5-fluorouridine. Potency, µM (series often up to 46.1 µM), for inactives: at the top dose activity change, negative = inhibition, usual class: inhibitors. 330,000 compounds, 2.3% hits. AID 504467; further: on the % scale 0 is the no-effect control and ±100 the full control effect; nearly all actives have a fitted effect of over 55% in size
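5-Fluorouridine DNA damage + compound/DMSO, 2,000 cells/well, 16 h, 37 °C/5% CO2. ONE-Glo, 30 min RT, luminescence. Readout = decrease in reporter signal.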
Rab9 prom act: activators of Rab9 promoter | AID 485297 | Potency, µM (series often up to 9.22 µM), inactives show top-dose activation, negative = inhibition, most hits filed as activators | 320,000 compounds, 2.8% hits | Huh7 Rab9 promoter-luciferase reporter, luminescence, 24 h; further: % of control where 0% means no effect; nearly all actives have a fitted effect of over 60% in size
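Quantitative HTS format; Huh7 Rab9-luciferase reporter cells (1500/well) receive compound 2 h post-plating, incubate 24 h at 37 °C, then get luciferase reagent for 10 min before luminescence reading.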
Numbers without * were called inactive; ? = inconclusive; nt = no result given; [ ] = dose if it differs, or a comment. Shown are actives, neighbours in structure and some others; about 9.4% of the full set was active somewhere. The call rests on the fitted dose curve; in most records, active means well fitted curve in the direction sought with a large enough effect; inconclusive means small, poorly fitted or top-dose-only effect, or another doubt; inactive means no such curve, though single readings can be large; an effect the other way counts as inactive or inconclusive. Potency means the concentration at half of the fitted maximal effect.

SMILES	ELG1 genotoxic	FLuc counter	SMN2 splice enh	NPC1 promoter act	ELG1 DNA repair	Rab9 prom act
COc1ccc(CNCCC(c2ccc3c(c2)OCO3)c2ccccc2OC)cc1 (configuration not stated)	nt	-2%	-23%	nt	nt	nt
Cc1ccc(NC(=O)c2ccc3c(c2)C(=O)N(Cc2cccnc2)C3=O)c(C)c1	2%	1%	-11%	-1%	9%	-3%
CC1=Nc2ccccc2/C1=C/c1c(N)n2c(S(=O)(=O)C(C)C)nsc2nc1=O	1%	24µM*	2%	-3%	-6%	-4%
COc1ccc(OC)c(NC(=O)Cn2c(=O)cc(C)c3c(C)nn(-c4cccc(Cl)c4C)c32)c1	nt	-5%	nt	nt	nt	nt
COc1ccc(-n2nc(C(=O)NCC(=O)N3CCN(Cc4ccccc4)CC3)c3ccccc3c2=O)cc1	-16%	?	nt	-3%	?	-3%
C=CCc1c(C)nc(C)nc1N/N=C/c1ccccc1	3%	4%	-2%	0%	-11%	-4%
O=C(Nc1ccccc1F)Nc1ccc([N+](=O)[O-])cc1Cl	4%	?	nt	?	?	4µM*
CCOc1ccc2nc(SCc3ccccc3C#N)sc2c1	?	7.6µM*	11µM*	3.2µM*	?	2.5µM*
CCOc1ccc(N=Cc2c(O)c3ccccc3oc2=O)cc1	9%	0.85µM*	-6%	-1%	?	-1%
Cc1cccc2cc3c(nc12)-c1ccccc1C3=O	?	15µM*	nt	1%	?	3%
CN(C)/C=C/C(=O)c1cnc(-c2ccccc2)s1	?	11µM*	11µM*	2µM*	?	1.4µM*
COc1ccc(N)c2c1C(=O)c1ccccc1C2=O	?	24µM*	?	23%	?	?
CCCN1CCc2c(sc(NC(=O)C3CCN(S(=O)(=O)c4cccs4)CC3)c2C(N)=O)C1	-1%	-4%	nt	-5%	-22%	-13%
Oc1ccc(/C=N/NC(=S)N2CCOCC2)cc1	9%	7.6µM*	-46%	26%	11%	28%
Cc1cccc(S(=O)(=O)c2cn(Cc3ccc(F)cc3)c3cc(N4CCCCC4)c(F)cc3c2=O)c1	nt	-2%	nt	nt	nt	nt
CC(C)(C)c1ccc(-c2nnc(SCC(=O)c3ccc4c(c3)OCCO4)o2)cc1	-3%	24µM*	-40%	-2%	6%	-17%
COc1ccccc1N1CCN(S(=O)(=O)CCNC(=O)COc2ccc(C(C)C)cc2)CC1	nt	24µM*	nt	nt	nt	nt
CC(/C=N/Nc1nc(C)cc(C)n1)=C\c1ccc(C(C)C)cc1	2%	19µM*	-6%	-4%	10%	8%
Cc1ccc2[nH]c3c(c2c1)CC/C(=C/c1ccccc1)C3=O	?	4.8µM*	?	28%	?	?
Cc1ccc(-n2nnc(-c3cc4ccccc4n3C)n2)cc1	?	0.85µM*	nt	2.8µM*	?	1.6µM*
Cc1csc2nc(CNC(=O)c3ccco3)cn12	18µM*	17µM*	20µM*	?	?	?
CCOc1ccccc1OCCC(=O)Nc1ccc2c(c1)OCO2	2%	nt	nt	nt	?	nt
CCOC(=O)c1c(-c2ccc(C)s2)csc1NC(=O)c1cccs1	1%	-8%	-11%	0%	?	3%
CCc1nn(CC(=O)Nc2cccc(C(C)=O)c2)c(=O)c2cc3sccc3n12	nt	?	-9%	nt	nt	nt
Cc1ccc(CN(Cc2cccn2-c2nnc(N3CCCC3=O)s2)C(=O)Nc2ccccc2Cl)cc1	nt	-5%	-3%	nt	nt	nt
SMILES	ELG1 genotoxic	FLuc counter	SMN2 splice enh	NPC1 promoter act	ELG1 DNA repair	Rab9 prom act
c1ccc(Nc2nc(-c3ccccc3)nc3ccccc23)cc1	-7%	-9%	nt	-1%	-10%	-4%
CCOc1ccc(-c2cn3ccccc3n2)cc1	?	0.54µM*	0.89µM*	?	?	?
CCOC(=O)N/N=C\c1cccc(OC)c1OC/C=C/c1ccccc1	-4%	9.5µM*	nt	4%	-4%	9%
C(=C\c1ccccc1)/C=N/N1CCN(c2ccccn2)CC1	4.1µM*	12µM*	?	?	?	?
O=C(NC1CCCCC1)C(c1ccncc1)N(Cc1ccc2c(c1)OCO2)C(=O)c1cnsn1 (configuration not stated)	0%	1%	-5%	-1%	-9%	-3%
O=[N+]([O-])c1ccccc1-c1ccc(C(=S)N2CCCCC2)o1	?	8.5µM*	nt	2µM*	?	3.2µM*
COC(=O)CC1c2cc(OC)c(OC)cc2CCN1C(=O)Nc1ccc(C)cc1Cl (configuration not stated)	nt	8%	nt	nt	nt	nt
COC(=O)c1ccc2c(=O)n(CCCCCC(=O)NCCc3ccc(Cl)cc3)c(=O)[nH]c2c1	nt	-6%	nt	nt	nt	nt
Fc1ccc(OCc2nc(-c3ccc(Br)o3)no2)c(F)c1	16%	17µM*	-2%	23%	?	16%
CCOC(=O)C(C)Sc1ncc(-c2ccccc2)cn1 (configuration not stated)	8%	21µM*	3%	5%	?	23%
O=S(=O)(O)c1ccc(NN(c2c(O)ccc3ccccc23)S(=O)(=O)O)cc1	nt	nt	-5%[9.22 µM]	nt	nt	nt
O=C(O)c1cccc2c(/C=N/Nc3ccccn3)c[nH]c12	8%	8.5µM*	nt	?	?	2.8µM*
N#C/C(=C/c1ccncc1)c1nc2ccccc2s1	4%	?	2%	-1%	5%	-7%
O=[N+]([O-])c1nn(-c2ccc3c(c2)OCCO3)n(O)c1=NCCCO	4%	-19%	18%	?	?	2µM*
COc1cccc(OC)c1C(=O)Nc1ccc(Br)c(C(=O)c2ccccc2)c1	-17%	-2%	nt	0%	-24%	0%
Nc1nc(CSc2ncn(-c3ccccc3)n2)cs1	?	11µM*	16µM*	2µM*	?	1.3µM*
CCCN1C(=O)C(Cc2nc3ccccc3c(=O)n2CC)c2cc(Br)ccc21 (configuration not stated)	nt	0%	13%	nt	nt	nt
COc1cc(/C=C2\SC(=S)N(NC(=O)c3cccc(O)c3)C2=O)ccc1O	0%	11µM*	nt	3%	-2%	20%
COc1cc2c(cc1OC)C(/C=C/c1ccc(OC)c(OC)c1OC)=NCC2	nt	nt	-7%	nt	nt	nt
CCN(CC)S(=O)(=O)c1ccc2c(c1)N(CC(=O)Nc1ccc(C)cc1C)C(=O)C1CCCN21 (configuration not stated)	nt	-6%	nt	nt	nt	nt
CCc1cc(C(=O)Nc2ccc(C)cc2Br)cs1	?	5.4µM*	16µM*	21%	?	?
